We go through 42 compounds from publication PMC4336329 (PLoS ONE, 2015).

The campaign covered roughly 310,000 compounds. About 14,000 (4.5%) showed an effect of 50% or more. Effects have a minus sign here. The sample holds strong results, similar compounds and a random draw of the others, so the mix is not that of the screen.
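Note: peak tail current of the secondary pulse compared with the same well before compound.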

The target of the assay is human ether-à-go-go-related gene (hERG) potassium channel (human, UniProt Q12809). As to the kind of experiment: primary screen, population patch clamp on CHO cells stably expressing hERG; higher = less effect of the substance.
human ether-à-go-go-related gene (hERG) potassium channel, sequence (Q12809 whole entry, looked up): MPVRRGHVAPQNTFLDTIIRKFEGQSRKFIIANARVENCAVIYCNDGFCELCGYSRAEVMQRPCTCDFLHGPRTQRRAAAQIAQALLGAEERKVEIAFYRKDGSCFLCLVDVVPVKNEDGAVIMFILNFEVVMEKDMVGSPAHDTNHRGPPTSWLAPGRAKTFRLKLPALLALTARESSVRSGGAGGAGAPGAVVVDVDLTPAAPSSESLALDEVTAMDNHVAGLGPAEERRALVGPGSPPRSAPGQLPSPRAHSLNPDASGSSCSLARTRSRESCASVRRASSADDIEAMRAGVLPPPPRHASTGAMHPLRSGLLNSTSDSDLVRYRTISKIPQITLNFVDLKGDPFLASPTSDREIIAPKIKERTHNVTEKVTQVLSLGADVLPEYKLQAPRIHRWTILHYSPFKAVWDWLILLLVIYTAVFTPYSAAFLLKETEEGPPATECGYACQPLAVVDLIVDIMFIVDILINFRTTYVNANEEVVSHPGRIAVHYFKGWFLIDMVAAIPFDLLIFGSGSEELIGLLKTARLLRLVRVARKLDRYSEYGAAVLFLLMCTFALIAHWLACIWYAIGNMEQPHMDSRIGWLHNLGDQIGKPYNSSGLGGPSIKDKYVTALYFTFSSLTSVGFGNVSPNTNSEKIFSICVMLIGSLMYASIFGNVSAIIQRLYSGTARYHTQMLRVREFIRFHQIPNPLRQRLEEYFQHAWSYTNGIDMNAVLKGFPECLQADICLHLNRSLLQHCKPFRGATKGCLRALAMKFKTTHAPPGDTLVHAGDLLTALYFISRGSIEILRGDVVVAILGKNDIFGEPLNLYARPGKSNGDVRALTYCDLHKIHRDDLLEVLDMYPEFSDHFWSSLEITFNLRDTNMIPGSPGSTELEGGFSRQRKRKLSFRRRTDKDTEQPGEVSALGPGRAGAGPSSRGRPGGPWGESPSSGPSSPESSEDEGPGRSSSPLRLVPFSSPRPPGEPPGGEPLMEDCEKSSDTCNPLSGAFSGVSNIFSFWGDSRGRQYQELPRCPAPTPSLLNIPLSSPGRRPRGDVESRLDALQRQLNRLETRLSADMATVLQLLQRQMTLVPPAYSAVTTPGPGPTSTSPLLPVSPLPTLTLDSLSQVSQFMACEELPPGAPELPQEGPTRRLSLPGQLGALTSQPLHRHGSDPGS
For `O=C(NCc1cccnc1)C1CCN(C(=O)c2ccc(Cl)cc2Cl)CC1`, the “hERG current change (%, negative = inhibition) at 10uM” value worked out at -10.8%.
To `COc1ccc(C(=O)C2CCCN(Cc3c(F)ccc(F)c3F)C2)c(OC)c1` (stereo not drawn) belongs -30.9%; to `COCCCNC(=O)C(=O)N/N=C/c1ccc(OCC(=O)Nc2cccc(Cl)c2C)c(OC)c1`, -0.6%.
As for `O=C1N(Cc2cccnc2)C[C@@H]2C[C@@H](c3ccccc3C#Cc3ccccc3)N3CCC[C@@]123`, the figure is -69.5%; as for `CCc1ccc(CN2CCC(Oc3ccc(C(=O)N4CCCC4)cc3)CC2)cc1`, -81.3%.
As for `O=C(CCSCc1cccc(Cl)c1)NCCc1ccc(Cl)cc1`, the figure is 4.09%; as for `Cn1c(=O)c2c(nc(CN3CCc4ccccc4C3)n2Cc2ccc(F)cc2)n(C)c1=O`, -26.5%; as for `O=C(CCC1CCCC1)N[C@@H](Cc1ccc(O)cc1)C(=O)O`, 28.8%.
Turning to `COc1ccccc1N1CCN(C(=O)CCCn2nc(C)c([N+](=O)[O-])c2C)CC1`, the “hERG current change (%, negative = inhibition) at 10uM” value is given as -19.1%.
Turning to `O=C(c1cc2nc(-c3ccccc3)cc(C(F)(F)F)n2n1)N1CCN2CCCC2C1` (stereo not drawn), the “hERG current change (%, negative = inhibition) at 10uM” value was -30.3%.
To `CC1CCCCC1NC(=O)Cn1c(CN2CCCCC2)nc2ccccc2c1=O` (stereo not drawn) belongs -24.6%; to `CCOC(=O)C1CCN(C(=O)CNC(=O)Cn2c(C)cc3ccccc3c2=O)CC1`, 6.61%.
To `O=C(Nc1nnc(-c2ccccc2F)s1)Nc1ccccc1F` belongs 23.3%; to `CCOC(=O)N1CCN(Cc2cccs2)CC1`, 24.3%.
To `COc1ccc(CNC(=O)CN(Cc2ccco2)C(=O)CNS(=O)(=O)c2ccc(C)cc2)cc1` belongs -73%.
For the compound `Cc1ccc2c(c1)c1c(n2CC(O)CN2CCCCC2C)CCCC1` (stereo not drawn), the “hERG current change (%, negative = inhibition) at 10uM” value came out at -42.6%.
To `O=C(c1cccc(N2C(=O)c3ccccc3C2=O)c1)N1CCCCCC1` belongs 2.21%; to `O=C(O)CCc1n[nH]c(=S)[nH]c1=O`, 5.81%.
To `Cc1ccccc1CN(c1ccc(C(=O)N/N=C/c2ccc(OCC(N)=O)cc2)cc1)S(C)(=O)=O` belongs 5.85%.
To `COc1cc(-c2nc3c[n+](CC(=O)c4ccccc4)ccc3n2C)cc(OC)c1OC.[Br-]` belongs 0.461%.
As to `O=C(COC(=O)c1cc(S(=O)(=O)N2CCOCC2)ccc1F)Nc1ccc(Cl)cn1`, the “hERG current change (%, negative = inhibition) at 10uM” value is given as -37.4%.
As for `CCn1c(SCC(=O)Nc2ccc(OC)cc2OC)nc2nc3c(cc2c1=O)COC(C)(C)C3`, the figure is -2.49%.
As for `COc1ccc(NC(=O)CN(C)C(=O)c2cn(-c3ccccc3)nc2-c2cccnc2)cc1`, the figure is -24.2%.
To `CCN(CC)c1nc2ccccc2n2cnnc12` belongs -16.4%.
Regarding `CC(=O)Nc1ccc(SC[C@H](Cc2ccccc2)N2CCN(CC(C)C)CCC2=O)cc1`, the “hERG current change (%, negative = inhibition) at 10uM” value is -44.2%.
With `Cl.N=c1sccn1CC(=O)Nc1ccc(S(=O)(=O)N2CCOCC2)cc1`, the “hERG current change (%, negative = inhibition) at 10uM” value worked out at -5.32%.
As for `Cc1nnc(Nc2ccc3c(c2)ncn3C)c2ccccc12`, the figure is 0.0649%.
As to `CCOc1cc(C(=O)CCC(=O)OCC(=O)Nc2ccc(C)c(S(=O)(=O)N(C)C)c2)ccc1O`, the “hERG current change (%, negative = inhibition) at 10uM” value amounted to -32.7%.
To `CCOc1ccc(C(=O)N2CCN(C(=O)c3ccco3)CC2)cc1OCC` belongs -5.57%; to `CCOC(=O)C1(Cc2ccccc2C(F)(F)F)CCN(C2CCN(C(C)=O)CC2)CC1`, -18.6%; to `O=C(CC1C(=O)NCCN1Cc1ccoc1)NCc1cccc(OC(F)(F)F)c1` (stereo not drawn), 1.19%.
On to `O=C(c1ccco1)N1CCN(Cc2cc(=O)c(OCc3cccc(F)c3)co2)CC1`, for which the “hERG current change (%, negative = inhibition) at 10uM” value is -76.4%.
To `C=C(C)CSc1nc2c(c(=O)[nH]c(=O)n2C)n1Cc1ccccc1` belongs -12.3%; to `O=C(/C=C/c1ccc(Cl)cc1Cl)N1CCN(c2ccc([N+](=O)[O-])c(N3CCOCC3)c2)CC1`, -34.5%; to `Cc1c(C)n(CC(O)CNc2ccccc2)c2ccccc12.O=C(O)C(=O)O` (stereo not drawn), 23.1%.
As for `CCOc1ccc(CSC2=NCCN2)cc1[N+](=O)[O-].Cl`, the figure is -83.5%.
As for `Cl.c1ccc(Nc2c3c(nc4ccccc24)CCC3)cc1`, the figure is -76.2%; as for `CCN(CC)CCNC(=O)c1ccc(CS(=O)(=O)c2ccccc2C)o1`, -24%.
In the case of `CC(C)C(C(=O)Nc1sc2c(c1C#N)CCCCC2)N1C(=O)c2ccccc2C1=O` (stereo not drawn), the “hERG current change (%, negative = inhibition) at 10uM” value is on record as 4.7%.
As for `CCCCCn1c(CN2CCN(C(=O)c3ccco3)CC2)nc2c1c(=O)n(C)c(=O)n2C`, the figure is -60.5%.
As for `CC(NC(=O)Cc1ccccc1)c1nc2ccccc2[nH]1` (stereo not drawn), the figure is 5.94%.
To `COc1ccc(Nc2nc(-c3cccs3)nc3ccccc23)cc1S(=O)(=O)N1CCOCC1` belongs -17.5%.
